Values joined by “and” are separate entries in the source; they are usually repeats but may differ in a detail not shown here. Equal entries are not always repeated. Records with an inconclusive call do not appear. Entries that show only a call come without a potency. Some structures have more than one record in an assay (separate samples or runs), and their calls can disagree. Active and inactive are the calls of the source. Calls come from the whole dose curve; as a rule, active = well fitted cell-killing curve with a large enough effect in the repeat runs; inconclusive = weak or mixed curves, or effect the other way; inactive = no such curve, though single readings can be large or run the other way.
experiment: qHTS assay for identifying genotoxic compounds that show differential cytotoxicity against isogenic chicken DT40 cell lines with known DNA damage response pathways - Rev3 mutant cell line (AID 743014); conditions: chicken DT40 Rev3-/- viability, CellTiter-Glo, 40 h; series mostly up to 68.4 µM; note: nearly all actives have a fitted effect of over 55% in size
Description: National Center for Advancing Translational Sciences [NCATS]
NIH Chemical Genomics Center [NCGC]
U.S. Environmental Protection Agency [EPA]
National Institutes of Environmental Health Sciences [NIEHS]
National Toxicology Program [NTP]
U.S. Food and Drug Administration [FDA]
DNA repair pathways play a critical role in cellular homeostasis by repairing DNA damage induced by endogenous processes and xenobiotics. Isogenic chicken DT40 cell lines deficient in different DNA repair pathways can be used to identify genotoxic compounds and aid in characterizing the nature of the DNA damage induced. Two DNA repair-deficient cell lines with disrupted genes, Rad54/Ku70 or Rev3, were used to screen the Tox21 10K compound library. Possible genotoxicity was based on the presence of a significant increase in cytotoxicity in one or more of the DNA repair-deficient cell lines compared to that observed in the parental DNA repair-proficient cell line. CellTiter Glo viability assay (Promega, Madison, WI) was used to measure cell viability in these cells after compound treatment. This assay includes the data from the Rev3 mutant cell line.
Tox21 Assay Protocol Summary:
300 DT40 mutant cells in 5 uL/well were dispensed into white, solid-bottom 1536-well plates using a Multidrop Combi (ThermoFisher Scientific, Waltham, MA) dispenser. After the assay plates were incubated at 37 C/5% CO2 for approximately 0.5 hour, 23 nL of compounds dissolved in DMSO, positive controls or DMSO only was transferred into the assay plate by a pintool work station (Kalypsys, San Diego, CA). The assay plates were incubated at 37 C/5% CO2 for 40 hours. After 5 uL per well of CellTiter-Glo reagent was added into each well of the assay plates, the plates were incubated for 30 min at room temperature and the luminescence intensity of the plates was measured using a ViewLux (PerkinElmer, Shelton, CT) plate reader.
Potency is the fitted concentration of half-maximal effect.

SMILES	Potency
CCN(CC)C(=O)Nc1ccc(OCC(O)CNC(C)(C)C)c(C(C)=O)c1 (stereo not given)	inactive
Oc1c(Cl)cc(Cl)cc1Sc1cc(Cl)cc(Cl)c1O	17.3 µM (active) [middle of 4 runs]
O=C(Cl)c1cccc(C(=O)Cl)c1	inactive
COc1ccc(CCN(C)CCCC(C#N)(c2ccc(OC)c(OC)c2)C(C)C)cc1OC (stereo not given)	23.7 µM (active) and 27.3 µM (active)
c1ccc2c(c1)-c1cccc3c1c-2cc1ccccc13	inactive
CC1=C(C=O)C(C)(C)CC=C1	inactive
c1ccc2cc3c(ccc4ccccc43)cc2c1	inactive
COC(=O)c1cccc(C(=O)OC)c1	inactive
CCCCCCCCCCCCc1ccccc1O	7.59 µM (active) and 24.3 µM (active)
O=C(O)CCc1ccccc1	inactive
O=C(O[C@@H]1Cc2c(O)cc(O)cc2O[C@@H]1c1cc(O)c(O)c(O)c1)c1cc(O)c(O)c(O)c1	54.6 µM (active)
CCc1cc(C(C)(C)C)c(O)c(C(C)(C)C)c1	inactive and 15.4 µM (active)
OCCN1CCNCC1	31.2 µM (active)
C/C=C/c1ccc(OCC)c(O)c1	inactive
Cc1ccnc2c1NC(=O)c1cccnc1N2C1CC1	inactive
OCCOCCN1CCN(C(c2ccccc2)c2ccc(Cl)cc2)CC1 (stereo not given)	21.4 µM (active)
Cc1cc(C2(c3cc(C)c(O)cc3C)OS(=O)(=O)c3ccccc32)c(C)cc1O	inactive
Cc1scc2c1N(C(=O)CN1CCN(C)CC1)c1ccccc1NC2=O	inactive
CCCCCCCCCCCC[N+](C)(C)C	432 nM (active) and 137 nM (active) and 217 nM (active)
CCC(C)(Oc1ccc(C2(c3ccc(OC(C)(CC)C(=O)O)cc3)CCCCC2)cc1)C(=O)O (stereo not given)	inactive

SMILES	Potency
CC(N)=O	inactive
CC(=O)CC(=O)Nc1ccc2[nH]c(=O)[nH]c2c1	inactive
CC1=CC(=O)c2ccccc2C1=O	23.7 µM (active) and 12.2 µM (active)
NC(N)=Nc1nc(CSCC/C(N)=N/S(N)(=O)=O)cs1	inactive
Cc1cccc2n[nH]nc12	inactive
CCN(CC)C(=S)SSC(=S)N(CC)CC	119 nM (active) and 96.9 nM (active) and 38.4 nM (active)
CCn1cc(C(=O)O)c(=O)c2cc(F)c(N3CCNC(C)C3)c(F)c21 (stereo not given)	inactive
c1ccc2c(c1)CCCC2C1=NCCN1 (stereo not given)	inactive
O=C(Nc1ccccc1SSc1ccccc1NC(=O)c1ccccc1)c1ccccc1	1.38 µM (active) and 1.72 µM (active)
C=CC(=O)OCCCCCCCC	inactive
CCCCC/C=C/CC1CC(=O)OC1=O (stereo not given)	inactive
CC(=O)CC(C)=O	inactive
CNCCC(Oc1ccc(C(F)(F)F)cc1)c1ccccc1 (stereo not given)	6.68 µM (active) and 6.03 µM (active)
N[C@@H]1CONC1=O	inactive
CC(C)(c1ccccc1)c1ccc(Nc2ccc(C(C)(C)c3ccccc3)cc2)cc1	inactive and 54.5 µM (active)
O=C(Oc1ccccc1)c1ccccc1O	inactive
Oc1c(Cl)cc(Cl)c(Cl)c1Cc1c(O)c(Cl)cc(Cl)c1Cl	5.96 µM (active) and 3.05 µM (active) and 3.86 µM (active)
Cc1ccc(S(=O)(=O)Oc2ccc(N=Nc3ccc(-c4ccc(N=Nc5c(O)ccc6cc(S(=O)(=O)O)cc(S(=O)(=O)O)c56)c(C)c4)cc3C)cc2)cc1	27.4 µM (active) and 17.8 µM (active)
Nc1cc(Cl)c(-c2cc(Cl)c(N)cc2Cl)cc1Cl	2.43 µM (active) and 5.45 µM (active)
CC[C@]1(O)C[C@@H]2CN(CCc3c([nH]c4ccccc34)[C@@](C(=O)OC)(c3cc4c(cc3OC)N(C)[C@H]3[C@@](O)(C(=O)OC)[C@H](OC(C)=O)[C@]5(CC)C=CCN6CC[C@]43[C@@H]65)C2)C1	53.1 nM (active) and 29.8 nM (active)
